“And” between values parts separate entries of the source, which are not always exact repeats. Identical values can stand only once. Inconclusive results are not listed. The source made the active and inactive calls. Unless noted, calls follow the shape of the full dose curve.
What was measured:
[1] = biological target: Lysosomal acid glucosylceramidase (Homo sapiens) (UniProt P04062); experiment: Glucocerebrosidase-p2 (AID 348; in the data active = potency below about 10 µM; also: potency is read from the fitted curve at half-maximal effect); conditions: purified GBA, blue fluorogenic substrate, 40 min
Lysosomal acid glucosylceramidase (Homo sapiens), sequence (P04062 whole entry, looked up): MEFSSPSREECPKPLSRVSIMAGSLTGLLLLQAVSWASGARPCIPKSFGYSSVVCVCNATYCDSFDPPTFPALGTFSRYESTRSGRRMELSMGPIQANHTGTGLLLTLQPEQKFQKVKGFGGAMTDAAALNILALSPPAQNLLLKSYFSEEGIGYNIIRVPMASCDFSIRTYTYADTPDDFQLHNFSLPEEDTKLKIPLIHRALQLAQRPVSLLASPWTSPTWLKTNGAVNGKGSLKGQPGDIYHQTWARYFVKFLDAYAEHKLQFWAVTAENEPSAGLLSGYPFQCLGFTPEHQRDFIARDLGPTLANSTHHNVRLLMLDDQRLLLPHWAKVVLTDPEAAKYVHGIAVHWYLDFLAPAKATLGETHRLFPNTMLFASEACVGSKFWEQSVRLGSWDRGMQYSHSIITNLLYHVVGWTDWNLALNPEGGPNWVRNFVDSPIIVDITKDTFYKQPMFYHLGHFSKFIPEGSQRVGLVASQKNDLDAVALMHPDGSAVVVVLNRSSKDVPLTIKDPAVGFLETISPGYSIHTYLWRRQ
Summary of the method: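 Compounds titrated from 0.6 nM upwards against 0.2 nM enzyme in pH 5.9 citric acid/KH2PO4, taurocholate, tween-20; blue fluorogenic substrate 80 uM, 40 min room temperature, stopped and read Ex 365/Em 440 for AC50.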

[2] = biological target: Cytochrome P450 1A2 (Homo sapiens) (UniProt P05177); experiment: p450-cyp1a2 (AID 410); conditions: recombinant CYP1A2, luciferin-ME demethylation, luminescence; series mostly up to 57 µM; also: potency is read from the fitted curve at half-maximal effect;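 as to activity change, negative = inhibition: -100% = full effect of reference inhibitor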
Cytochrome P450 1A2 (Homo sapiens), sequence (P05177 whole entry, looked up): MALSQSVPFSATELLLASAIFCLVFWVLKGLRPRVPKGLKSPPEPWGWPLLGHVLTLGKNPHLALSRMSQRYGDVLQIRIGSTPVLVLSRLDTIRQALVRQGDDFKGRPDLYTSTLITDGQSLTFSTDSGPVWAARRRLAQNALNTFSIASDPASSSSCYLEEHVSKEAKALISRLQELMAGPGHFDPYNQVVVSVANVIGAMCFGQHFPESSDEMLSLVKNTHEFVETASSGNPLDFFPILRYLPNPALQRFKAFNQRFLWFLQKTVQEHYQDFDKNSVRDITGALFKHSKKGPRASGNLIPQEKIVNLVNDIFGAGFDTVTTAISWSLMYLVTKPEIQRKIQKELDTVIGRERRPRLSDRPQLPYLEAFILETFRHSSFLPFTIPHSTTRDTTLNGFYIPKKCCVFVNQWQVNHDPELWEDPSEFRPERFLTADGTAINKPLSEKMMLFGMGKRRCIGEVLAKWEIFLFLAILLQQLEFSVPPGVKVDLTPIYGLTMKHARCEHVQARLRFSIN
Summary of the method: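 Inhibition was calculated relative to 57 uM furafylline (full inhibition). The reaction used human CYP1A2 at 20nM with Luciferin-ME at its Km, 100uM, driven by an NADPH-regenerating system for 60 min at room temperature.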

[3] = Stat Signaling Pathway (AID 446; active = well fitted curve in either direction with a large enough effect, not every such curve was filed as active;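 also: ME-180 cervical cancer cells given 40 pM IL-6 alongside compound; SIE-controlled beta-lactamase reporter measured as 460/530 nm FRET emission ratio; % is scaled to controls: 0 for no effect and ±100 for the full control effect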); conditions: ME-180 SIE beta-lactamase reporter, IL-6 stimulated, 5 h
Summary of the method: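 ME-180 cells carrying a SIE-driven beta-lactamase reporter are stimulated with 40 pM IL-6 for 5 h at 37C in the presence of compound. The 460/530 nm FRET substrate ratio is read after 2.5 h at RT. Data are normalised to 300 pM IL-6 and to 125 nM JAK inhibitor controls.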

[4] = biological target: Glucocorticoid receptor (Homo sapiens) (UniProt P04150); experiment: GR-GFP Redistribution (AID 450;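 active = compounds whose dose series gives a full or clear partial fitted curve of increased nuclear translocation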; also: potency is read from the fitted curve at half-maximal effect); conditions: U2OS GR-GFP nuclear translocation, laser cytometry, 2 h
Glucocorticoid receptor (Homo sapiens), sequence (P04150 whole entry, looked up, the tested form may be a part): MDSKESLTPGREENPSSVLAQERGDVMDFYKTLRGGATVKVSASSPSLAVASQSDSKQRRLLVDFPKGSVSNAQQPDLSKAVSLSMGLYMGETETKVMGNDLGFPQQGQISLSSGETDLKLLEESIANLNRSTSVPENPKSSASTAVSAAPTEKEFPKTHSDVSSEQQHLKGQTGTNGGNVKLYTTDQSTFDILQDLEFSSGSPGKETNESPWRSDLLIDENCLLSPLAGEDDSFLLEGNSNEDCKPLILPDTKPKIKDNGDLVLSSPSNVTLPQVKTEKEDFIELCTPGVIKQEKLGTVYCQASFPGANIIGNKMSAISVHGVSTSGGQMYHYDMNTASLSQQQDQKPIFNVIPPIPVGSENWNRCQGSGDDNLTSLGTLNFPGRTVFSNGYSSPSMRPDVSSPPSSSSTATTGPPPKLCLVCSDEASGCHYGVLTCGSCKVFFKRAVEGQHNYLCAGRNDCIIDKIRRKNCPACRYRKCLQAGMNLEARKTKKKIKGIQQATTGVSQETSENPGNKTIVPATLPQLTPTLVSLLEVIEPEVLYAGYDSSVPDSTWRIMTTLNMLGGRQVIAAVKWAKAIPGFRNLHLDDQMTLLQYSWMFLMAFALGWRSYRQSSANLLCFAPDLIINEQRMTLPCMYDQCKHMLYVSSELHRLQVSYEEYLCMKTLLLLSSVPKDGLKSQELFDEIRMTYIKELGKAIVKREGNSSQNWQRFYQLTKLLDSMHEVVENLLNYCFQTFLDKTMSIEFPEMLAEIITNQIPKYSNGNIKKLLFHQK

[5] = biological target: Glucocorticoid receptor (Homo sapiens) (UniProt P04150); experiment: GR-EFC Redistribution (AID 451); conditions: CHO-K1 GR-EFC translocation, beta-gal luminescence, 2 h; also: potency is read from the fitted curve at half-maximal effect
Summary of the method: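 CHO-K1 cells expressing nuclear EA and GR-ED fragments of b-gal; compounds titrated up to 46 uM final, 2 h at 37 C. GR nuclear translocation read as complemented b-gal luminescence after 1 h RT detection.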

[6] = biological target: 3',5'-cyclic-AMP phosphodiesterase 4B (Homo sapiens) (UniProt Q07343); experiment: qHTS Assay for Inhibitors of PDE-IV (AID 607; active = well fitted activation curve with a large enough effect in the main read-out, with a control signal flat, not every such curve was filed as active; also: % of control where 0% means no effect); conditions: HEK293 ACTOne CNG channel cells, membrane potential fluorescence; series mostly up to 22.9 µM
3',5'-cyclic-AMP phosphodiesterase 4B (Homo sapiens), sequence (Q07343 whole entry, looked up): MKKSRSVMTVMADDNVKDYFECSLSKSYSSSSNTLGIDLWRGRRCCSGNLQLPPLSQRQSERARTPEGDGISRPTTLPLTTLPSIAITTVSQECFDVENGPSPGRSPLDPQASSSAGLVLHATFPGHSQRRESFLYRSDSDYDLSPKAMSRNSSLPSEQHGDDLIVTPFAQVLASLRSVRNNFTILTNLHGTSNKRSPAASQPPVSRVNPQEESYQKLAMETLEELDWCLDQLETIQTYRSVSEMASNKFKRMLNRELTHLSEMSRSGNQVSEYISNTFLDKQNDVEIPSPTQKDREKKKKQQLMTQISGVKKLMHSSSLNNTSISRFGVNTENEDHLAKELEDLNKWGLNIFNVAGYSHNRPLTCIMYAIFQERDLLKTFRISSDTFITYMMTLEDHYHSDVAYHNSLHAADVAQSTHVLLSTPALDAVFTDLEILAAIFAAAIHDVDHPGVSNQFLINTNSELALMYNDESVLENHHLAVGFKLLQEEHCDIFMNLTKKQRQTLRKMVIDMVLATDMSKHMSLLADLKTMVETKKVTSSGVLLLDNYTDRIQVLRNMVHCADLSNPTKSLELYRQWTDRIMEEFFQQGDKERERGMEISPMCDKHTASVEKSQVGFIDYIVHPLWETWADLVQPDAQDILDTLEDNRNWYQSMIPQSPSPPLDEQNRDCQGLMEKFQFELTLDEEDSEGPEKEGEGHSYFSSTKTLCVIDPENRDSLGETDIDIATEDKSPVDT
Summary of the method: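 HEK293 ACTOne cells with CNG channel (1000/well), endogenous PDE4; membrane potential dye, compounds up to 22.9 uM final. Fluorescence Ex 535/Em 590; RO 20-1724 (100 uM final) as reference.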

[7] = biological target: Cytochrome P450 3A4 (Homo sapiens) (UniProt P08684); experiment: qHTS Assay for Inhibitors and Substrates of Cytochrome P450 3A4 (AID 884; active = well fitted curve in the direction sought with a large enough effect; an effect the other way counts as inactive or inconclusive; also: potency is read from the fitted curve at half-maximal effect; nearly all actives have a fitted effect of over 50% in size); conditions: recombinant CYP3A4, Luciferin-PPXE luminescence; series mostly up to 57.1 µM
Cytochrome P450 3A4 (Homo sapiens), sequence (P08684 whole entry, looked up): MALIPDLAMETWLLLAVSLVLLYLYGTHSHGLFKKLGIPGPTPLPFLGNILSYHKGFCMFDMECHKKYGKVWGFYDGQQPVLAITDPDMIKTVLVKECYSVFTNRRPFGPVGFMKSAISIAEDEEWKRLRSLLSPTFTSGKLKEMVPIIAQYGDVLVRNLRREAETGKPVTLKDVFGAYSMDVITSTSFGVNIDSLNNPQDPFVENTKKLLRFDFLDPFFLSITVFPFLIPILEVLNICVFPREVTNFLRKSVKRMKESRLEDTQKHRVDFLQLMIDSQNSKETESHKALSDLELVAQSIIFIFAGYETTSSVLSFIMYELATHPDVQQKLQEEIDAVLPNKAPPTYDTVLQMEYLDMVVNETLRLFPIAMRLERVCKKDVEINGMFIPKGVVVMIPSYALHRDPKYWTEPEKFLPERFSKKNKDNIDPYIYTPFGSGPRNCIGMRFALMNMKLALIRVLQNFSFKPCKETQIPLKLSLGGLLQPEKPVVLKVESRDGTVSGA
Summary of the method: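 20 nM human CYP3A4 with 25 uM Luciferin-PPXE (at KM) in 200 mM KPO4, preincubated 10 min with compound; NADPH regeneration started a 60 min RT reaction. Luciferin detected by luminescence, normalized to 57 uM ketoconazole as full inhibition.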

[8] = biological target: Cytochrome P450 3A4 (Homo sapiens) (UniProt P08684); experiment: qHTS Assay for Activators of Cytochrome P450 3A4 (AID 885; active = well fitted curve in the direction sought with a large enough effect; an effect the other way counts as inactive or inconclusive; also: nearly all actives have a fitted effect of over 65% in size); conditions: recombinant CYP3A4, Luciferin-PPXE luminescence, 60 min; series mostly up to 57.1 µM
Summary of the method: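 Human CYP3A4 (20 nM) with Luciferin-PPXE at 25 uM (its KM) in 200 mM KPO4; 10 min compound preincubation, then NADPH regeneration and 60 min reaction at RT. Luciferin read by luminescence; normalized to 57 uM ketoconazole full inhibition.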

[9] = Confirmation and Secondary Assay for Modulators of Hemoglobin Beta Chain Splicing at IVS2 654 locus (AID 910; active = well fitted curve in the direction sought with a large enough effect; an effect the other way counts as inactive or inconclusive;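 also: HeLa cells stably carrying EGFP split by mutant beta-globin IVS2-654 intron; % of control where 0% means no effect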); conditions: HeLa EGFP-654 splicing reporter, GFP fluorescence, 48 h; series mostly up to 38.3 µM
Summary of the method: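 HeLa cells stably expressing EGFP interrupted by β-globin IVS2-654 intron, seeded overnight in Opti-MEM/2% FCS, then treated 2 days at 37 °C. Restored splicing read as total peak GFP intensity per well by laser scanning cytometry (488 nm excitation, 500–520 nm emission); 500 nM antisense PNA as control.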

[10] = Confirmation and Secondary Assay for Modulators of Hemoglobin Beta Chain Splicing at IVS2 705 locus (AID 930; active = well fitted curve in the direction sought with a large enough effect; an effect the other way counts as inactive or inconclusive;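 also: HeLa cells stably expressing the EGFP-705 splicing reporter; GFP fluorescence per well restored by corrected splicing of the IVS2-705 intron in EGFP; % of control where 0% means no effect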); conditions: HeLa EGFP-705 splicing reporter, GFP fluorescence, 48 h; series mostly up to 38.3 µM
Summary of the method: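 Fluorescence gain (488 nm laser, 500-520 nm PMT) reflects restored correct splicing of a mutant IVS2-705 intron inside EGFP in stably transfected HeLa cells after 2-day compound treatment.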

[11] = qHTS Assay for Lipid Storage Modulators (AID 1519); conditions: Drosophila S3 cells, BODIPY lipid droplet/cell ratio, laser cytometry, cells loaded with oleic acid; as to activity change, negative = inhibition: % is scaled to controls: 0 for no effect and ±100 for the full control effect
Summary of the method: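 Cells seeded at 5,000 per well were treated with compounds over a concentration series and loaded with oleic acid (400 uM, as added). Lipid droplet fluorescence (488 nm excitation, 500-530 nm channel) was read by laser-scanning cytometry and normalized to 20 uM Triacsin C.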

[12] = AP1 Signaling Pathway (AID 357; active = well fitted curve in either direction with a large enough effect, not every such curve was filed as active;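 also: ME-180 reporter cells stimulated with EGF at its EC50 level; % is scaled to controls: 0 for no effect and ±100 for the full control effect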); conditions: ME-180 (cervical carcinoma) AP-1-bla reporter, EGF-induced, beta-lactamase ratio, 5 h
Summary of the method: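 Titration-series screen for positive or negative modulators of EC50 EGF-induced signaling in ME-180 cells carrying an AP-1-driven beta-lactamase reporter. After 5 hours at 37 degrees Celsius, CCF4 460nm/530nm emission ratio gave %Activity; AC50 values derived.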

[13] = NFAT Signaling Pathway (AID 444; active = well fitted curve in either direction with a large enough effect, not every such curve was filed as active;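 also: carbachol stimulus at about its EC50 of 1 µM final; % is scaled to controls: 0 for no effect and ±100 for the full control effect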); conditions: Jurkat NFAT-bla M1, carbachol, beta-lactamase ratio, 5 h
Summary of the method: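 Jurkat cells with NFAT-driven β-lactamase reporter and co-expressed M1 receptor, stimulated with carbachol (final 1 uM, ~EC50), compound titration, 5 h at 37 °C. CCF4 loaded 1 h at RT; 460/530 nm ratio gave %activity and AC50.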

[14] = biological target: Ubiquitin carboxyl-terminal hydrolase 1 (Homo sapiens) (UniProt O94782); experiment: Inhibitors of USP1/UAF1: Pilot qHTS (AID 504865; active = well fitted curve in the direction sought with a large enough effect; an effect the other way counts as inactive or inconclusive;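 also: rhodamine fluorescence freed from ubiquitin-rhodamine substrate followed over time; top concentration of the series differs between compounds; % is scaled to controls: 0 for no effect and ±100 for the full control effect; nearly all actives have a fitted effect of over 35% in size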); conditions: purified USP1/UAF1, Ub-rhodamine cleavage fluorescence; series mostly up to 54.9 µM
Ubiquitin carboxyl-terminal hydrolase 1 (Homo sapiens), sequence (O94782 whole entry, looked up): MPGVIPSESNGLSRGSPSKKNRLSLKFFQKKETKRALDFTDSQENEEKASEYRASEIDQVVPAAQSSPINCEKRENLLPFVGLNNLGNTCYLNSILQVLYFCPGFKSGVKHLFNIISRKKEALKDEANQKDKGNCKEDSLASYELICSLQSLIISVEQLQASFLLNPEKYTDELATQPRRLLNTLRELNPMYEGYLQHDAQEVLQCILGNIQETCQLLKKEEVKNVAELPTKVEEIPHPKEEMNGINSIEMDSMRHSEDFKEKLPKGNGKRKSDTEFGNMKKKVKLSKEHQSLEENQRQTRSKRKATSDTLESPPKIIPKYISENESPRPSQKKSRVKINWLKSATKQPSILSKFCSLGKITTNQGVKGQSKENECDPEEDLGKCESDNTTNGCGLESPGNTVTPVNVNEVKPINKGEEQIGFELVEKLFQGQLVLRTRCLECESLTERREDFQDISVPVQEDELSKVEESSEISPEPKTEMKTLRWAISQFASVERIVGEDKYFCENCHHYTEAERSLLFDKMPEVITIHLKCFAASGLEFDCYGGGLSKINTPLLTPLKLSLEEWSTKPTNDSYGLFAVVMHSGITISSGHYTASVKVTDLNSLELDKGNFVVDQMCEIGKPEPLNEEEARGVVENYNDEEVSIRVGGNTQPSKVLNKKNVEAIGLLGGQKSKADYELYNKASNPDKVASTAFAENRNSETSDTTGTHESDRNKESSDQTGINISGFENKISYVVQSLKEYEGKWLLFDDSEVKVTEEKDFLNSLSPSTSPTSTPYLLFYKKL
Summary of the method: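 USP1/UAF1 complex at 1 nM preincubated 15 min at room temperature with compound, then Ub-Rho substrate added at 150 nM final. Fluorescence (480/540 nm) read kinetically in 50 mM HEPES pH 7.8, 0.5 mM EDTA, 1 mM TCEP, 0.1 mg/ml BSA, 0.01% Tween-20.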

[15] = measured here: cell count channel max response
[16] = measured here: lipid channel max response

COc1ccccc1CNc1ncnc2ccc(-c3ccc(N(C)C)cc3)cc12
inactive: Potency [1] > 11.4 µM | activity, negative = inhibition ([3]; at 7.69 µM (top of the series) unless noted) -7.61% | Potency [4] > 46 µM | Potency [5] > 46 µM | Potency [6] | Potency [8] | Potency [9] | outcome [10] | activity change, negative = inhibition ([11]; at 57.5 µM (top of the series)) 3.4%
active: Potency [2] 0.794 µM | Potency [7] 2 µM
-15%: max response [11, 16]
-18%: max response [11, 15]

C[C@@]12CCC(=O)C=C1CC[C@H]1[C@H]3CC[C@](O)(C(=O)CO)[C@]3(C)CC(=O)[C@@H]12
inactive: activity change, negative = inhibition ([12]; at 17.2 µM (top of the series)) 11.7% | activity change, negative = inhibition ([12]; at 38 µM (top of the series)) -1.21% | Potency [2] | activity change, negative = inhibition ([13]; at 17.2 µM (top of the series)) -13.1% | activity change, negative = inhibition ([13]; at 38 µM (top of the series)) -9.72% | activity, negative = inhibition ([3]; at 17.2 µM (top of the series)) 8.63% | activity, negative = inhibition ([3]; at 38 µM (top of the series)) -7% | Potency [5] > 46 µM and > 20.6 µM | Potency [6] | activity change, negative = inhibition ([11]; at 25.7 µM (top of the series)) -1.59% | Potency [14]
-3.69%: max response [11, 16]
active: Potency [4] 0.431 µM
-0.115%: max response [11, 15]
